Screen size: about 13,000 compounds; about 3,200 (25%) showed an effect of 50% or more. The list shows a part of the results.
Test system: P. falciparum stage V gametocytes
Set-up: BacTiter-Glo ATP luminescence viability of purified stage V gametocytes in 384-well plates, per cent inhibition versus DMSO
Conditions: 48 h, 5 µM; inhibitor

First: Cc1cc(N2C(N)=NC(N)=NC2(C)C)ccc1Cl [TCMDC-137705]
Second: Cc1ccc(N2C(N)=NC(N)=NC2(C)C)cc1Cl [TCMDC-137708]
The “% Inhibition” value of the first is lower: -13.35% for the first, -11.46% for the second.

First: CC1(C)N=C(N)N=C(N)N1c1ccc(Oc2ccc(Cl)cc2)c(Cl)c1 [TCMDC-123522]
Second: O=C(Nc1ccc(-c2csc3nccn23)cc1)c1ccc(Cl)cc1 [TCMDC-137159]
The “% Inhibition” value of the first is higher: 76.9% for the first, 11.24% for the second.

First: COc1cccc(C(=O)NCc2cccs2)c1Oc1ccccc1 [TCMDC-141236]
Second: COc1ccc(C2CC(c3cccs3)=NN2C(=O)COc2cccc(C(C)=O)c2)cc1OC (stereo not shown) [TCMDC-125111]
The “% Inhibition” value of the first is higher: 3.513% for the first, -18.64% for the second.

First: NCC(=O)Nc1cccc(Nc2nccc(-c3c(-c4cccc(NC(=O)c5ccccc5)c4)nn4ccccc34)n2)c1 [TCMDC-135671]
Second: c1ccc2c(c1)ncn2-c1ccnc(Nc2ccncc2)n1 [TCMDC-138908]
The “% Inhibition” value of the first is lower: -11.23% for the first, 15.51% for the second.

Going from CC1CCN(C(=O)C(Cc2c[nH]c3ccccc23)NS(=O)(=O)c2ccc(Cl)cc2)CC1 (stereo not shown) [TCMDC-124494] to CC1CCN(C(=O)[C@H](Cc2c[nH]c3ccccc23)NS(=O)(=O)c2ccc(Cl)cc2)CC1 [TCMDC-125035], the “% Inhibition” value rises from 54% to 69.39%.

Compared with O=C(NCCC1CCN(CCc2c[nH]c3ccccc23)CC1)Nc1ccc(Cl)c(Cl)c1 [TCMDC-139151], O=C(CCc1ccccc1)N[C@H](Cc1c[nH]c2ccccc12)C(=O)N1CCC(NCc2ccc3c(c2)Cc2ccccc2-3)CC1 [TCMDC-135353] is lower in “% Inhibition” value: 31.54% for the first, 27.37% for the second.

First: C[C@@H](CNc1ccnc(Nc2ccc3[nH]c(=O)[nH]c3c2)n1)c1ccccc1 [TCMDC-136803]
Second: N#Cc1cccc(Nc2nccc(NCC(O)c3ccccc3C(F)(F)F)n2)c1 (stereo not shown) [TCMDC-136576]
The “% Inhibition” value of the first is lower: -37.25% for the first, -28.54% for the second.

First: O=C(c1cc(C(F)(F)F)cc(C(F)(F)F)c1)N1CCC(CCN2CCC3(CC2)C(=O)NCN3c2ccccc2)CC1Cc1ccc(Cl)c(Cl)c1 (stereo not shown) [TCMDC-141945]
Second: CN1CCN(c2cccc(-c3nnc(-c4ccc(OCC(=O)NCc5ccc(C(F)(F)F)cc5)c([N+](=O)[O-])c4)o3)c2)CC1 [TCMDC-134942]
The “% Inhibition” value of the first is lower: -34.22% for the first, 2.294% for the second.

Going from CC(C)(C)OC(=O)NCc1ccc(Nc2nnc(-c3ccc(OCC(=O)NCc4ccc(C(C)(C)C)cc4)c([N+](=O)[O-])c3)o2)cc1 [TCMDC-134991] to CC(C)(C)OC(=O)NCc1ccc(Nc2nnc(-c3ccc(OCC(=O)NC[C@@H]4CC[C@H]5C[C@@H]4C5(C)C)c([N+](=O)[O-])c3)o2)cc1 [TCMDC-135039], the “% Inhibition” value falls from 114.3% to 110.7%.

Going from CC1(C)[C@H]2CC[C@@H](CNc3nc(NCC(=O)Nc4ccc5ccccc5c4)nc(N4CCC(N5CCCC5)CC4)n3)[C@@H]1C2 [TCMDC-139977] to CC1(C)[C@H]2CC[C@@H](CNc3nc(NCCc4cnc[nH]4)nc(Nc4ccc(Oc5ccccc5)cc4)n3)[C@@H]1C2 [TCMDC-139744], the “% Inhibition” value falls from 10.19% to -37.07%.

Going from CC(C)(C)c1ccc(CNC(=O)COc2ccc(-c3nnc(-c4cccc([N+](=O)[O-])c4)o3)cc2[N+](=O)[O-])cc1 [TCMDC-134986] to CCN(CCN(C)C)Cc1ccc(-c2ccc(NS(=O)(=O)c3cccc(Cl)c3)cc2)cc1 [TCMDC-136601], the “% Inhibition” value rises from -5.433% to 2.097%.

First: CCCc1cc(N2CCC(N3CCCC3)CC2)nc(Nc2ccc(Cl)cc2)n1 [TCMDC-132386]
Second: Cc1ccc(NC(=O)c2cc(Br)cc(N3CCCN(C)CC3)c2)cc1F [TCMDC-135143]
The “% Inhibition” value of the first is higher: 18.02% for the first, -89.56% for the second.

First: FC(F)(F)c1ccc(-c2cncc(-c3ccc(C(F)(F)F)cc3)n2)cc1 [TCMDC-138711]
Second: CCCCCN1CCCC(CNS(=O)(=O)c2ccc(C(=O)Nc3ccc(C(F)(F)F)cc3)cc2)C1 (stereo not shown) [TCMDC-133679]
The “% Inhibition” value of the first is lower: -27.18% for the first, -5.047% for the second.

Going from CN1CCN(CCCN(Cc2ccc(-c3cccc(CNCc4ccc5c(c4)OCO5)c3)cc2)C(=O)NCCc2ccccc2)CC1 [TCMDC-140947] to CN1CCN(CCCN(Cc2ccc(-c3cccc(CNCc4ccc5c(c4)OCO5)c3)cc2)C(=O)Nc2ccccc2)CC1 [TCMDC-140606], the “% Inhibition” value falls from 67.47% to 65.32%.

First: CN1CCN(CCCN(Cc2ccc(-c3ccc(CNCc4ccc5c(c4)OCO5)cc3)cc2)C(=O)Nc2ccccc2)CC1 [TCMDC-140607]
Second: CN1CCN(CCCN(Cc2cccc(-c3ccc(CNCc4ccc5c(c4)OCO5)cc3)c2)C(=O)Nc2ccccc2)CC1 [TCMDC-140596]
The “% Inhibition” value of the first is higher: 58.83% for the first, 57.54% for the second.

First: c1ccc2c(c1)CN(CC1CCOCC1)CC1(CCN(Cc3c[nH]c4cnccc34)CC1)O2 [TCMDC-133380]
Second: CC(C)C[C@H](NC(=O)c1ccc(OCCN2CCOCC2)cc1)C(=O)N[C@H](/C=N/NC(=O)c1ccccc1)CCc1ccccc1 [TCMDC-135817]
The “% Inhibition” value of the first is higher: 13.86% for the first, 2.96% for the second.

Going from O=C(NCCCN(Cc1ccc(F)cc1)c1ccccn1)C(c1cc2ccccc2o1)N1CCN(C(c2ccccc2)c2ccccc2)CC1 (stereo not shown) [TCMDC-141022] to O=C(COC(=O)c1cccc(S(=O)(=O)N2CCc3ccccc32)c1)NNC(=O)c1cccs1 [TCMDC-124334], the “% Inhibition” value rises from 15.04% to 26.4%.

Going from COc1ccc(CN=C(N)Nc2nc(-c3ccc(OCCCn4ccnc4)cc3)cs2)cc1 [TCMDC-138934] to NC(=NCc1ccc(O)cc1)Nc1nc(-c2ccc(OCCCn3ccnc3)cc2)cs1 [TCMDC-138936], the “% Inhibition” value falls from 9.829% to -10.17%.

Going from CCCCCCN=C(N)c1ccc2nc(-c3ccc(O)cc3)[nH]c2c1 [TCMDC-137218] to CCCCCN=C(N)c1ccc(OCCCCCOc2ccc(C(N)=NCCCCC)cc2)cc1 [TCMDC-137620], the “% Inhibition” value rises from 15.89% to 63.24%.

Going from CCCCN=C(N)c1ccc(OCCCCCOc2ccc(C(N)=NCCCC)cc2)cc1 [TCMDC-137617] to CCCCCCN=C(N)c1ccc(OCCCCCOc2ccc(C(N)=NCCCCCC)cc2)cc1 [TCMDC-137619], the “% Inhibition” value rises from 33.37% to 113.3%.

Compared with CC(C)CCN=C(N)c1ccc(OCCCCCOc2ccc(C(N)=NCCC(C)C)cc2)cc1 [TCMDC-137618], CCCCN=C(N)Nc1ccc(OCCCOc2ccc(NC(N)=NCCCC)cc2)cc1 [TCMDC-137616] is lower in “% Inhibition” value: 62.8% for the first, 55.77% for the second.

For CN(C)C=Nc1ccc(OCCCCCCOc2ccc(N=CN(C)C)cc2)cc1 [TCMDC-137575], the “% Inhibition” value was -11.04%.

From PMC4552634, “A New Set of Chemical Starting Points with Plasmodium falciparum Transmission-Blocking Potential for Antimalarial Drug Discovery” (PLoS ONE, 2015)
